# Screening data (PubChem BioAssay)
# TIM10 inh: growth inhibitors of isogenic TIM10 control yeast, primary screen, counter-screen for tim10-1 yeast inhibitor project, luminescence, uHTS | S. cerevisiae TIM10 strain growth, BacTiter-Glo luminescence, 24 h | inhibition, % at 10 µM | 1.4% of 330,000 active;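 active means inhibition of 40% or more at the single tested concentration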;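 further: wild-type TIM10 isogenic control strain grown at permissive 25 °C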
# NALP1 inh: NALP1 inflammasome inhibitors in reconstituted yeast, colorimetric, S. cerevisiae, triplicate retest. S. cerevisiae NALP1/ASC/caspase-1 growth, X-gal OD620, 72 h. inhibition, % at 10 µM. 0.61% of 280,000 active. AID 2071, 2009; in the data active means inhibition mostly above about 24%, no sharp cut-off; inactive means mostly below about 32%
# NALP3 yeast inh: NALP3 inflammasome inhibitors in reconstituted yeast, primary screen, luminescence, uHTS; Yeast reconstituted NLRP3/ASC/caspase-1, beta-gal luminescence, 24 h; inhibition, % at 10 µM; 0.39% of 330,000 active;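 active means inhibition of 50% or more; inactive means inhibition below 50%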
# PfHsp90 yeast 2: growth inhibition of PfHsp90-expressing yeast, primary screen, antimalarial PfHsp90 inhibitor project, S. cerevisiae, BacTiter-Glo luminescence, single point, set 2. BacTiter-Glo ATP, 48 h; yeast lacking PDR1 and PDR3 efflux regulators. inhibition, % at 9.4 µM. 0.32% of 310,000 active. AID 504621, 2011;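 active means every replicate shows inhibition above about 80%, whatever the replicate mean, limit read from the data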
# tim23-1 inh: growth inhibitors of tim23-1 mutant yeast, primary screen, luminescence, uHTS; S. cerevisiae tim23-1 growth, BacTiter-Glo luminescence, 24 h; inhibition, % at 20 µM; 1.3% of 330,000 active; AID 463212, 2010;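 active means growth inhibition of the mutant yeast at or above 50%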;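 further: temperature-sensitive mutant grown at 25 °C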
# tim10-1 inh: growth inhibitors of tim10-1 mutant yeast, primary screen, luminescence, uHTS; 2.2% of 330,000 active; inhibition, % at 20 µM; S. cerevisiae tim10-1 ts strain growth, BacTiter-Glo, 24 h;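 active means inhibition of at least 40%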;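 further: mutant grown at 25 °C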
# tim10 confirm: growth inhibitors of wild-type TIM10 yeast, confirmation, counter-screen for tim10-1 synthetic lethality project, single concentration, luminescence, S. cerevisiae | shares compounds with TIM10 inh | S. cerevisiae tim10 strain growth, BacTiter-Glo luminescence, 24 h | inhibition, % at 10 µM | 63% of 4,600 active;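 active means inhibition of yeast growth at or above a set limit in either of two replicates at 10 µM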; further: this counterscreen used the strain with wild-type TIM10
# Hits are given with their value; i = inactive; nt = not tested or not shown. An excerpt weighted towards active compounds, which were near 4.2% of everything screened.
SMILES,TIM10 inh,NALP1 inh,NALP3 yeast inh,PfHsp90 yeast 2,tim23-1 inh,tim10-1 inh,tim10 confirm
O=C(NC12CC3CC(CC(C3)C1)C2)c1ccc(-c2ccc(Br)cc2)o1,48.7,i,i,i,i,i,54.4
COCCN1C(=O)C(=O)/C(=C(/O)c2ccc(S(=O)(=O)N3CCCCC3)cc2)C1c1ccc(OC)cc1 (stereo not given),90,i,i,i,i,i,i
Cc1ccccc1Cn1c(Cc2ccccc2)nc2ccccc21,41.8,i,i,nt,i,i,45.2
CC(=O)c1ccc(NC(=O)C(C)Sc2nnc3ccccn23)cc1 (stereo not given),i,nt,i,i,i,i,nt
CN(c1ccccc1)S(=O)(=O)c1ccc(NC(=S)NC(=O)C2CC2)cc1,41.2,i,i,i,i,i,i
CC(C)CCNC(=O)C(c1cccnc1)N(CCc1ccccc1)C(=O)Cn1nnc2ccccc21 (stereo not given),i,i,i,i,i,i,nt
O=C(CCc1ccccc1)NC(=S)Nc1cccc(Br)c1,47.7,i,i,i,i,i,i
CN(C)S(=O)(=O)Nc1ccc2c(c1)Cc1ccccc1-2,i,i,i,i,i,i,nt
C(=N\c1nccs1)/c1cccnc1,i,i,i,i,i,i,nt
O=C(NC(=S)N(CCCCO)C1CCCCC1)c1sc2ccccc2c1Cl,43,i,i,i,i,i,i
O=C(c1ccccc1)c1cccc(NC(=O)c2ccco2)c1,53,i,i,i,i,i,60
COc1cc(NC(=O)c2cccnc2)ccc1-c1cc2ccccc2oc1=O,i,i,i,nt,i,i,nt
Cc1ccc(CSc2nnc(-c3cccc(S(=O)(=O)N4CCOCC4)c3)n2CC(C)C)cc1,i,i,i,i,i,i,nt
O=C(c1cc(C2CC2)nc2ccccc12)N1N=C(C(F)F)CC1(O)C(F)F (stereo not given),i,i,i,nt,i,i,nt
Cc1c(C(=O)N2CCN(S(=O)(=O)c3ccccc3)CC2)oc2ccccc12,46.9,nt,i,i,i,i,32.3
CCCCN(CC)CCNC(=O)c1cn(C)c(=O)c2c1c1ccccc1n2C,i,i,i,i,i,i,nt
O=C(CN1CCN(c2nc(-c3ccc(Cl)cc3)cs2)CC1)NCc1ccco1,42,i,i,nt,i,i,29
C=CCn1c(=S)[nH]c2cc(C(=O)Nc3ccc(F)cc3)ccc2c1=O,i,i,i,i,i,i,nt
O=C(NC1CCCCCC1)c1cc(S(=O)(=O)N2CCOCC2)ccc1N1CCCCC1,44,i,i,nt,i,i,i
COc1ccc(CCNC(=S)NC(=O)c2ccccc2)cc1C,44.6,i,i,i,i,i,49.9
CC(=O)Nc1cccc(NC(=O)CSc2nc(=O)n(Cc3ccccn3)c3c2CCC3)c1,97,nt,i,nt,i,i,i
Cc1cccc(NC(=O)c2cc(S(=O)(=O)N3CCCCC3)ccc2Cl)n1,i,nt,i,i,i,i,nt
COCc1nc2ccccc2n1CCc1ccccc1,i,i,i,i,i,i,nt
S=C(NCc1cccs1)Nc1ccc(Br)cc1Cl,41.2,i,i,i,i,i,46.0
CCOC(=O)c1cnc2c(ccc3ccccc32)c1N,i,i,i,i,i,i,nt
SMILES,TIM10 inh,NALP1 inh,NALP3 yeast inh,PfHsp90 yeast 2,tim23-1 inh,tim10-1 inh,tim10 confirm
CCCCCCCCCCOC(=O)Cn1c(COc2cccc(C)c2)[n+](C)c2ccccc21,51.0,i,i,105.4,i,i,34.3
Cc1cc(-c2ccc(N3CCOCC3)cc2)nc2ccccc12,58,i,i,i,i,i,64
S=C(NCCc1ccccc1)N/N=C/c1cccs1,41,nt,i,nt,i,i,38
FC(F)(F)c1cccc(NC(=S)NCc2ccccc2)c1,47,i,i,i,i,i,49
O=C(Oc1ccc2c3c(c(=O)oc2c1)CCCC3)c1ccco1,43.6,i,i,i,i,i,45.1
Cc1c(C(=O)O)sc2nc(CSc3ncc(C(F)(F)F)cc3Cl)[nH]c(=O)c12,i,i,i,i,i,i,nt
Nc1nc(=S)c2ncn(C3OC(CO)CC3O)c2[nH]1 (stereo not given),nt,nt,nt,i,nt,nt,nt
N=c1oc2ccccc2cc1C(=O)Nc1cccc(F)c1,40,i,i,i,i,i,i
Cc1cc(C)cc(C(=O)NC(CC(N)=O)c2ccc(N3CCN(c4ccccc4)CC3)c([N+](=O)[O-])c2)c1 (stereo not given),49,i,i,i,i,i,i
CCCCOC(=O)n1c(=S)oc2cc(Cl)ccc21,74.2,i,i,i,i,i,i
COc1ccc(-c2oc3ncn(CCN4CCOCC4)c(=N)c3c2-c2ccc(OC)cc2)cc1,42,i,i,i,i,i,i
Nc1cc(OC(=O)c2cccs2)nn1S(=O)(=O)c1ccccc1,55,i,i,i,i,i,i
COC(=O)/N=C/c1c(NCc2ccccc2)nc2c(C)cccn2c1=O,i,i,i,i,i,i,nt
CCN1CCN(S(=O)(=O)c2ccc(Cl)c(C(=O)Oc3ccc(CC(=O)OC)cc3)c2)CC1,nt,nt,nt,i,nt,nt,nt
O=C(CSCc1ccc(Cl)cc1)Nc1ccc(S(=O)(=O)N2CCCCCC2)cc1,41.0,i,i,i,i,i,i
O=C(Nc1ccc(S(=O)(=O)N2CCCCCC2)cc1)c1ccc(Br)o1,55.7,i,i,i,i,i,49.6
C=CCn1c(O)c(N=Nc2ccccc2O)c2ccccc21,49,nt,i,195,i,i,65
CCN(CC)CCNC(=O)c1cc2c(s1)-c1ccccc1SC2,i,i,i,i,i,i,nt
CC(C)(C)n1cnc2cc(NC(=O)c3ccccc3)ccc21,58,i,i,i,i,i,64
COc1ccc(-c2nc(SC)n(C(=O)c3ccco3)n2)cc1,41.9,i,i,i,i,i,i
COc1cccc(/C=N/n2cnc3cc(C)c(C)cc32)c1OC,42.3,nt,i,i,i,i,36.3
CC(C)(C)c1nnc(NC(=S)Nc2ccccc2)s1,45.4,i,i,i,i,i,i
Fc1ccccc1NC(=S)NCc1ccccc1,i,i,i,i,i,i,nt
O=C1c2ccccc2S(=O)(=O)c2cc(N3CCC4(CC3)OCCO4)ccc21,i,nt,i,nt,i,i,nt
COC(=O)[C@]1(C)N[C@H](CN(C)S(=O)(=O)c2ccc(OC(F)(F)F)cc2)[C@@H]2C(=O)N(C)C(=O)[C@@H]21,i,nt,i,i,i,i,nt
O=C(COC(=O)c1ccc([N+](=O)[O-])o1)Nc1ccc(Br)cc1F,47,nt,i,nt,i,i,50
